Laboratory results reported in PubChem BioAssay.

test system: Inhibin beta A chain (activin A); assay: small molecules binding activin A – biochemical, small-molecule microarray, 635 nm fluorescence scan, primary screen (AID 1107); settings: INHBA, higher = more signal;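 further: mouse activin A protein probed at 4.33 µg/mL on printed slides; score merges bound-protein fluorescence near 667 nm with spot signal-to-noise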

Row | Structure (SMILES) | composite z-score
1 | CCOC(=O)C[C@H]1[C@H](OC(=O)c2ccc(-c3ccccc3)cc2)[C@@H](NC(=O)c2ccccc2)c2cc(OCCCO)ccc2N1C(=O)c1ccc2ccccc2n1 | -0.466
2 | O=c1cccc(-c2ccccc2Cl)o1 | 0.747
3 | C=CCC(OC(C)=O)[C@@H]1[C@@H](N(Cc2cc3ccccc3o2)C(=O)Cc2ccc(OC)cc2)c2cc(OCCCO)ccc2N1C(=O)c1ccc2ccccc2c1 (stereo not given in full) | 1.16
4 | CS(=O)(=O)CCOC(=O)C1=CC(CCCO)=CC(c2ccc(CN3CCCC3)cc2)N(Cc2cccc(OC(F)(F)F)c2)C=C1C(=O)OCCS(C)(=O)=O (stereo not given) | 1.32
5 | O=C1[C@@]23C=C(Br)[C@H](C[C@@H]2COC3)[C@]12CO2 | 1.69
6 | O=C(CS)NCCCCCNC(=O)[C@H]1C[C@H]2C(=O)NCC(=O)N2[C@H]1c1ccc(O)cc1 | -0.583
7 | CC(c1ccccc1)C(O)C1C=CC2C(=O)N(c3ccccc3)C(=O)C2N1Nc1ccccc1 (stereo not given) | 0.215
8 | COC(=O)c1c(CC[C@@H](CO)NC(=O)NCCc2c[nH]c3ccccc23)oc(C(=O)Cc2ccccc2)c1C(=O)OC | 0.553
9 | O=C(O)[C@H]1C[C@H]2C(=O)N3CCC[C@H]3C(=O)N2[C@H]1c1ccc(O)cc1 | -0.209
10 | Cc1c(NC(=O)/C(C#N)=C/c2cccc([N+](=O)[O-])c2)c(=O)n(-c2ccccc2)n1C | 0.107
11 | CCOC(=O)C1=CCC(c2ccc(F)cc2)N(S(=O)(=O)c2ccc(C)cc2)C1 (stereo not given) | 1.01
12 | COC(=O)C(CC#Cc1ccc2c(c1)[C@]1(C(=O)N2)[C@H](c2ccc(O)cc2)N2[C@H](c3ccccc3)[C@H](c3ccccc3)OC(=O)[C@H]2[C@@H]1C(=O)N1CCN(c2ncccn2)CC1)C(=O)OC | 0.126
13 | O=C1O[C@H](c2ccccc2)[C@H](c2ccccc2)N2[C@H]1[C@@H](C(=O)NC[C@H](O)c1ccccc1)[C@]1(C(=O)Nc3ccccc31)[C@H]2c1ccc(O)cc1 | -1.04
14 | COCCOC(=O)N1C(=O)[C@@]2(c3cc(C#Cc4ccc(OC)cc4)ccc31)[C@H](c1ccc(O)cc1)N1[C@H](c3ccccc3)[C@H](c3ccccc3)OC(=O)[C@H]1[C@@H]2C(=O)Nc1nc2ccccc2s1 | 0.277
15 | CC(C)=CCCC(C)=CC(O)C1C=CC2C(=O)N(c3ccccc3)C(=O)C2N1Nc1ccc(C(C)C)cc1 (stereo not given) | 0.583
16 | O=C(O)[C@H](Cc1ccccc1)n1cc(-c2ccccc2)nn1 | 0.267
17 | COC(=O)C(CC#Cc1ccc2c(c1)[C@]1(C(=O)N2)[C@H](c2ccccc2OCCO)N2[C@H](c3ccccc3)[C@H](c3ccccc3)OC(=O)[C@H]2[C@@H]1C(N)=O)C(=O)OC | 0.693
18 | [N-]=[N+]=Nc1ccccc1C[C@]1(C(=O)NCC(O)CO)N=C(c2ccc(OCCCO)cc2)O[C@H]1c1ccccc1 (stereo not given in full) | 0.537

Row | Structure (SMILES) | composite z-score
19 | Cc1ccc([C@H]2C(C(=O)O)=CCN2S(=O)(=O)c2ccc(C)cc2)cc1 | 1.03
20 | [N-]=[N+]=Nc1ccccc1C[C@]1(C(=O)NCc2ccccc2)N=C(c2ccc(OCCCO)cc2)O[C@H]1c1ccccc1N=[N+]=[N-] | 1.11
21 | CC(=O)NCCCC[C@@H]1NC(=O)[C@H]2C[C@@H](C(=O)O)[C@@H](c3ccc(O)cc3)N2C1=O | 1.47
22 | COCCOC(=O)N1C(=O)[C@@]2(c3cc(C#CC4(O)CCCCCC4)ccc31)[C@H](C(=O)Nc1nc3ccccc3s1)[C@H]1C(=O)O[C@H](c3ccccc3)[C@H](c3ccccc3)N1[C@@H]2c1ccccc1OCCO | -0.0079
23 | COCC(=C=CC[C@H](O)c1cccc(OCCO)c1)C[C@H](O)c1cc(Cl)cc(Cl)c1O | 0.712
24 | [N-]=[N+]=Nc1ccccc1[C@H]1OC(c2ccc(OCCCO)cc2)=N[C@@]1(Cc1ccccc1)C(=O)N1CCOCC1 | 1.11
25 | CCCCC(O)C1C=CC2C(=O)N(C)C(=O)C2N1N1CCCCC1 (stereo not given) | 1.42
26 | COc1ccc(NC(=O)O[C@H]2[C@H](OC(=O)c3cc4ccccc4[nH]3)[C@@H](OC(=O)c3cc4ccccc4[nH]3)[C@@H](OC)O[C@@H]2CO)cc1 | 0.287
27 | CN1C(=O)C2C=CC(C(O)c3c(F)cccc3Cl)N(NC(=O)OC(C)(C)C)C2C1=O (stereo not given) | 0.449
28 | O=C(CS)NCCCCCNC(=O)[C@@H]1C[C@@H]2C(=O)NCC(=O)N2[C@@H]1c1ccc(O)cc1 | 0.606
29 | COc1ccccc1CN1C(=O)c2ccccc2[C@@]2(Cc3ccccc3N(CCCN(C)C)C2=O)[C@@H]1c1ccc(CO)cc1 | 1.19
30 | [N-]=[N+]=NCc1ccccc1C[C@@]1(C(=O)NCC(O)CO)N=C(c2ccc(OCCCO)cc2)O[C@@H]1c1ccccc1 (stereo not given in full) | 0.377
31 | CCOC(=O)[C@H]1C/C=C/C[C@H](C(=O)OCC)C(=O)O[C@H]2[C@@H](OC)O[C@H](CO)[C@@H](OC(=O)c3ccc(Br)cc3)[C@@H]2OC1=O | 0.802
32 | O=C1OCC=C[C@H]2OC34C=CCN(Cn5nnc6ccccc65)C(=O)[C@H]3N(CCCCCO)C(=O)[C@@H]4[C@@H]12 (stereo not given in full) | -0.212
33 | COCC(=C=CC[C@H](O)c1cccc(OCCO)c1)CCO | 0.177
34 | O=C1NC(=O)C2C1C=CC(C(O)c1ccc(I)cc1)N2Nc1ccc(Cl)cc1Cl (stereo not given) | 0.871
35 | COC(=O)[C@@]1(Cc2ccccc2)[C@H]2c3cc(C(=O)N(C)C)n(CCc4c[nH]c5ccc(O)cc45)c3C[C@H]2CN1C(=O)c1ccccc1 | 1.3
